# From PubChem BioAssay
# Activity calls are given as the source filed them. Unless noted, the rule behind the calls is not given here.
# Tests used:
# [1] = HepG2 liver cancer cell viability effects, profiling panel, resazurin fluorescence, 24 h, PK04 Diversity Set (AID 1172); conditions: higher = more signal
# [2] = basal S. cerevisiae growth modulation, no modifier, primary screen, OD600, strain BY4716, 24 h, basal condition (AID 1173); conditions: OD600, 24 h, higher = more signal, called active from +8 up or from −8 down
# [3] = MM1S myeloma cell viability, profiling panel, resazurin fluorescence, basal, 24 h, PK04 Diversity Set (AID 1174); conditions: higher = more signal, called active from +8 up or from −8 down;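 note: MM1S multiple myeloma cell line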
# [4] = molecular target: Dihydroorotate dehydrogenase (quinone), mitochondrial (Plasmodium falciparum (isolate 3D7)) (UniProt Q08210); experiment: PfDHODH enzyme inhibitors, primary screen, biochemical, C-terminal His tag, absorbance 600 nm (AID 1175); conditions: DCIP absorbance 600 nm, higher = more signal, called active from +8 up or from −8 down;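 note: recombinant parasite enzyme with a five histidine tag at its C terminus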
# Dihydroorotate dehydrogenase (quinone), mitochondrial (Plasmodium falciparum (isolate 3D7)), sequence (Q08210 whole entry, looked up): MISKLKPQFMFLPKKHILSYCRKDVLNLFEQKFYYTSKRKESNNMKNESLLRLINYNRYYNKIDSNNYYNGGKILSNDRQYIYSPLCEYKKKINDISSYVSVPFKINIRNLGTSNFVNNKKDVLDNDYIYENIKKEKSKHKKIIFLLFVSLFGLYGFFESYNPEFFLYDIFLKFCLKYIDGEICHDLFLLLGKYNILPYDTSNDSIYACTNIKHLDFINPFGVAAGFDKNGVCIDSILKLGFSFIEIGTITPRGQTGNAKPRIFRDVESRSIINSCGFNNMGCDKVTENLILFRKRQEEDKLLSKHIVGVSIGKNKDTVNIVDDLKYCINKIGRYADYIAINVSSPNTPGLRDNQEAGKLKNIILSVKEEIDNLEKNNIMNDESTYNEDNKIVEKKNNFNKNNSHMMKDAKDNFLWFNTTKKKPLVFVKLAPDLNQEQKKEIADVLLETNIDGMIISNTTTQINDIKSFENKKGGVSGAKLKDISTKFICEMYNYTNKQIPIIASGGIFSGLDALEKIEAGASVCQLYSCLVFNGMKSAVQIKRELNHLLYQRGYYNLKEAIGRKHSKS
# [5] = P. aeruginosa biofilm formation inhibitors, primary screen, strain PAO1, LB-PBS medium, absorbance 600 nm (AID 1176); conditions: P. aeruginosa PAO1 growth/biofilm, A600, 12 h; higher = more signal
# [6] = S. cerevisiae RM11-1a growth modifiers, primary screen, strain RM11-1a, OD600, basal, 24 h (AID 1177); conditions: OD600, 24 h, higher = more signal, called active from +8 up or from −8 down;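 note: cultures grown under basal conditions with no added stressor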
# [7] = E. coli acrAB mutant growth effects, primary screen, E. coli filamentation inducers, strain DRC39, OD650, 24 h (AID 1178); conditions: higher = more signal, called active from +8 up or from −8 down;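 note: growth measured as culture turbidity by optical density at 650 nm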
# [8] = E. coli acrAB mutant growth effects, primary screen, E. coli filamentation inducers, strain DRC39, OD650, 48 h (AID 1179);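 note: screen aims at cell division blockers that make cells filament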; conditions: E. coli DRC39 delta-acrAB growth, higher = more signal, called active from +8 up or from −8 down
# [9] = RPMI8226 myeloma cell viability, profiling panel, resazurin fluorescence, basal, 24 h, PK04 Diversity Set (AID 1180); conditions: higher = more signal;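 note: RPMI8826 multiple myeloma cell line at 5000 cells per well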
# [10] = molecular target: E3 ubiquitin-protein ligase XIAP (Homo sapiens) (UniProt P98170); experiment: XIAP binders, primary screen, biophysical, small-molecule microarray, fluorescence 635 nm (AID 1181); conditions: small-molecule microarray binding, higher = more signal;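 note: score merges 667 nm emission and signal to noise over triplicate slides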
# E3 ubiquitin-protein ligase XIAP (Homo sapiens), sequence (P98170 whole entry, looked up): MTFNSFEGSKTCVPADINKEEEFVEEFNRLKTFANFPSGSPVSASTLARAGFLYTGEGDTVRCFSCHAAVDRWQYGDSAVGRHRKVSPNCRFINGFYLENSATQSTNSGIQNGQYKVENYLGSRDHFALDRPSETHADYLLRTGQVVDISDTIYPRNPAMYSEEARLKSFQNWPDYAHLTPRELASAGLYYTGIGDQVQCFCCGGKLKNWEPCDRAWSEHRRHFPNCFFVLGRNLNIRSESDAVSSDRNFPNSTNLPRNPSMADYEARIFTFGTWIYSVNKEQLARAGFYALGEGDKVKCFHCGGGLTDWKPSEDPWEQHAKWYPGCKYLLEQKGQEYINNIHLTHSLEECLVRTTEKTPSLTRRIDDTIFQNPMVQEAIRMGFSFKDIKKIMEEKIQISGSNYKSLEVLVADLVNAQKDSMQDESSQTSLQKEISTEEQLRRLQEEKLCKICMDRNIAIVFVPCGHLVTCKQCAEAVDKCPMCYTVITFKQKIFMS
# [11] = test system: XIP peptide (Xip251-270) binding; experiment: small-molecule binders of XIP peptide, primary screen, biochemical, small-molecule microarray, fluorescence 635/667 nm, 0.1 µg/mL protein (AID 1182); conditions: fluorescent protein binding, 635 nm, higher = more signal, called active from +8 up or from −8 down
# [12] = test system: XIP peptide (Xip251-270); experiment: small-molecule binders of XIP peptide, primary screen, biochemical, small-molecule microarray, fluorescence 635/667 nm, 0.5 µg/mL protein (AID 1183); conditions: small-molecule microarray binding, fluorescence 635 nm; higher = more signal
# [13] = Plasmodium falciparum growth inhibition, primary screen, strain 3D7, DAPI fluorescence, 100 nL (AID 1184);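 note: parasites grown inside human red blood cells in medium with human serum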; conditions: P. falciparum 3D7 growth, 3 d, higher = more signal
# [14] = molecular target: Homeobox protein Hox-A13 (Mus musculus) (UniProt Q62424); experiment: inhibitors of HoxA13-DNA binding, primary screen, biochemical, fluorescence polarization, labeled oligonucleotide (AID 1185); conditions: 15 min, higher = more signal, called active from +8 up or from −8 down
# Homeobox protein Hox-A13 (Mus musculus), sequence (Q62424 whole entry, looked up): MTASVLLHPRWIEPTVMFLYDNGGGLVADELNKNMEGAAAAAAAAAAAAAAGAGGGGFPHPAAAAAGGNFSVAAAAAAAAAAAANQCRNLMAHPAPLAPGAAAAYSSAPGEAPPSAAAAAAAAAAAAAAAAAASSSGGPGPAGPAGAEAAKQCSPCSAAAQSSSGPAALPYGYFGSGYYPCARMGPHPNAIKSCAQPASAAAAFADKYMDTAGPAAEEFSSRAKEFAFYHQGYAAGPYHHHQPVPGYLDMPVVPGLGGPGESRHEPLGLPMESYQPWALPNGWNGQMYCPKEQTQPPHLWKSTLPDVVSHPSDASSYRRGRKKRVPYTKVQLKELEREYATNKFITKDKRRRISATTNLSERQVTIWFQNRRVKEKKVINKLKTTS
# [15] = inhibitors of hydroxyurea-induced Chk1 phosphorylation, primary screen, imaging, HeLa, phospho-Chk1 antibody, percent positive cells (AID 1186); conditions: hydroxyurea-induced phospho-Chk1 immunofluorescence imaging, higher = more signal
# [16] = inhibitors of hydroxyurea-induced Chk1 phosphorylation, primary screen, imaging, HeLa, phospho-Chk1 nuclear intensity (AID 1187); conditions: hydroxyurea-induced phospho-Chk1 immunofluorescence imaging, higher = more signal
SMILES,z-score [1],z-score [2],z-score [3],composite z-score [4],z-score [5],z-score [6],z-score [7],z-score [8],z-score [9],composite z-score [10],composite z-score [11],composite z-score [12],z-score [13],z-score [14],z-score [15],z-score [16]
CC(C)NC(=O)[C@@]1(c2ccc([N+](=O)[O-])cc2)CC(=O)N(C(C)C)[C@@H]1c1ccc(CO)cc1,-0.864,0.347 (inactive),-0.972 (inactive),-1.53 (inactive),1.13 (inactive),-1.58 (inactive),0.423 (inactive),1.17 (inactive),-0.792,-0.369,0.508 (inactive),0.316,0.468,-2 (inactive),-0.403 (inactive),-0.102 (inactive)
C=C[C@@H](C)[C@@H](OC(=O)Nc1ccc(OC)cc1)c1ccc(O)c2ccccc12,-1.42,-18.5 (active),-5.02 (inactive),-3.79 (inactive),1.43 (inactive),-22.2 (active),0.99 (inactive),0.224 (inactive),-4.37,-0.125,1.36 (inactive),-0.0477,-1.65,-3.38 (inactive),0.453 (inactive),0.196 (inactive)
Cc1ccc(S[C@]2(C(=O)NCC(C)C)CC(=O)N(Cc3ccccc3)[C@@H]2c2ccc(CO)cc2)cc1,0.408,-0.841 (inactive),0.559 (inactive),-0.586 (inactive),0.525 (inactive),-0.341 (inactive),0.298 (inactive),-0.667 (inactive),0.505,0.104,1.34 (inactive),0.404,-0.894,-2.95 (inactive),0.306 (inactive),-0.141 (inactive)
CC(C)(C)OC(=O)CC[C@@]1(C(=O)N2CCOCC2)N=C(c2ccc(OCCCO)cc2)O[C@@H]1c1ccccc1N=[N+]=[N-],0.725,0.297 (inactive),-0.894 (inactive),0.668 (inactive),-0.596 (inactive),1.1 (inactive),0.611 (inactive),1.52 (inactive),0.066,0.205,0.14 (inactive),0.84,-1.97,-4.17 (inactive),-0.496 (inactive),-0.439 (inactive)
COCCOC(=O)N1C(=O)[C@@]2(c3cc(C#CCCO)ccc31)[C@H](c1ccc(O)cc1)N1[C@H](c3ccccc3)[C@H](c3ccccc3)OC(=O)[C@H]1[C@@H]2C(=O)N1CCCCCCC1,-0.681,0.015 (inactive),-0.216 (inactive),0.232 (inactive),0.915 (inactive),0.38 (inactive),0.27 (inactive),-0.002 (inactive),-0.98,0.23,0.449 (inactive),0.723,-0.0358,-1.14 (inactive),-0.0035 (inactive),-0.334 (inactive)
CC(C)C(O)C1C=CC2C(=O)N(C)C(=O)C2N1N1CCCCC1 (centres undefined),-0.401,0.717 (inactive),-0.82 (inactive),-0.0607 (inactive),0.916 (inactive),0.0471 (inactive),-0.754 (inactive),-0.837 (inactive),-0.323,-0.0448,-0.335 (inactive),0.855,0.998,-4.51 (inactive),0.604 (inactive),0.171 (inactive)
CN1C(=O)C2C(C1=O)C1C=C(c3ccc(CO)cc3)C2C(C2CC2)N1Cc1sc2ccccc2c1Cl (centres undefined),0.0076,-1.82 (inactive),-5.41 (inactive),-1.46 (inactive),0.255 (inactive),1.2 (inactive),0.225 (inactive),0.0618 (inactive),-3.3,0.262,0.406 (inactive),0.745,-1.9,-3.23 (inactive),0.21 (inactive),0.442 (inactive)
COCCOC(=O)N1C(=O)[C@@]2(c3ccccc31)[C@H](c1ccc(O)cc1)N1[C@H](c3ccccc3)[C@H](c3ccccc3)OC(=O)[C@H]1[C@@H]2C(N)=O,-0.701,0.652 (inactive),-0.916 (inactive),-0.766 (inactive),0.125 (inactive),0.623 (inactive),0.596 (inactive),0.687 (inactive),-1.01,0.0228,-0.728 (inactive),-0.0106,0.346,-5.26 (inactive),-0.0882 (inactive),-0.282 (inactive)
CCCNC(=O)[C@@]1(c2ccc([N+](=O)[O-])cc2)CC(=O)N(CC23CC4CC(CC(C4)C2)C3)[C@@H]1c1ccc(CO)cc1I,-2.95,0.285 (inactive),-3.47 (inactive),0.286 (inactive),0.32 (inactive),1.34 (inactive),-0.643 (inactive),0.198 (inactive),-4.07,-0.0749,1.18 (inactive),0.59,-1.55,-3.75 (inactive),-0.28 (inactive),-0.51 (inactive)
CC(C)C(=C=CC[C@H](O)c1ccccc1OCCO)CCO,-0.457,-1.39 (inactive),-0.0976 (inactive),-0.757 (inactive),1.17 (inactive),0.0589 (inactive),-0.235 (inactive),-0.153 (inactive),0.217,-0.23,-0.393 (inactive),0.81,-0.305,-3.12 (inactive),-0.106 (inactive),0.0237 (inactive)
Cc1ccc(S[C@]2(C(=O)NCCCN(C)C)CC(=O)N(C(C)C)[C@@H]2c2ccc(CO)cc2I)cc1,0.533,-3.52 (inactive),-3.69 (inactive),-0.0857 (inactive),0.668 (inactive),-1.31 (inactive),0.847 (inactive),1.52 (inactive),-2.67,-0.145,0.352 (inactive),0.412,-0.621,-2.81 (inactive),0.535 (inactive),0.775 (inactive)
C=CCOC(=O)[C@@H]1[C@H]2C(=O)O[C@H](c3ccccc3)[C@H](c3ccccc3)N2[C@H](c2ccc(OCCOC(=O)[C@H]3C[C@H]4C(=O)N[C@@H](CC(C)C)C(=O)N4[C@H]3c3cccc(OCCO)c3)cc2)[C@@]12C(=O)Nc1ccc(I)cc12,-0.525,-0.195 (inactive),-0.77 (inactive),1.64 (inactive),3.38 (inactive),1.58 (inactive),-0.111 (inactive),-1.14 (inactive),-0.747,-0.0876,0.559 (inactive),0.824,-1.68,2.41 (inactive),0.537 (inactive),0.273 (inactive)
COC(=O)c1c(CC[C@@H](CO)NC(=O)Nc2ncn[nH]2)oc(C(=O)Cc2ccccc2)c1C(=O)OC,0.172,-0.62 (inactive),0.059 (inactive),0.593 (inactive),0.55 (inactive),-0.382 (inactive),0.536 (inactive),0.434 (inactive),0.36,-0.0952,0.782 (inactive),0.883,0.654,-2.98 (inactive),0.498 (inactive),-0.15 (inactive)
COc1ccc([Si](C)(C)[C@H]2[C@H](CCO)O[C@@]3(C(=O)N(Cc4ccccc4)c4ccc(N5C(=O)COc6ccccc65)cc43)[C@@H]2C)cc1,-0.981,0.0662 (inactive),-2.72 (inactive),0.0861 (inactive),1.31 (inactive),3.06 (inactive),1.2 (inactive),0.433 (inactive),-3.14,-0.0622,0.577 (inactive),0.473,-1.09,-0.771 (inactive),-0.584 (inactive),-0.791 (inactive)
